The text below walks through data of publication PMC4081100, “A DNA-binding-site landscape and regulatory network analysis for NAC transcription factors in Arabidopsis thaliana”.

Test in all cases: universal protein binding microarray (PBM); transcription factors of Arabidopsis thaliana; high values mean tight binding
The target in one assay is T1, GST-ANAC019 NAC domain (Arabidopsis thaliana, UniProt Q9C932 14-162).
T1 sequence: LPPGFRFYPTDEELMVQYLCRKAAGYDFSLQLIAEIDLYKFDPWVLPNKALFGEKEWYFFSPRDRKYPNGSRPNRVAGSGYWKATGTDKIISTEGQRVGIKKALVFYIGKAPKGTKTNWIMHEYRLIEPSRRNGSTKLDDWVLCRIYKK
The note with it: protein: recombinant; tags: GST; chain copies: 2; dsDNA, one strand shown. The method, boiled down:
(§1)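 Binding is expressed as the normalised enrichment score (E-score). Proteins carrying a GST tag, whether NAC-domain, full-length or DNA-binding-domain forms, were induced in cells, and zinc acetate was added for zinc-finger proteins. After purification on glutathione–Sepharose 4B and quantification by A280 or anti-GST western blot, each was applied in duplicate at 200 to 500 nM final to custom all-10-mer Agilent 4 × 180K arrays made double-stranded by primer extension. Gapped and ungapped 8-mers were scored.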

A further assay deals with T2, GST-ANAC055(1-171) (Arabidopsis thaliana, UniProt Q9LDY8 1-171).
T2 sequence: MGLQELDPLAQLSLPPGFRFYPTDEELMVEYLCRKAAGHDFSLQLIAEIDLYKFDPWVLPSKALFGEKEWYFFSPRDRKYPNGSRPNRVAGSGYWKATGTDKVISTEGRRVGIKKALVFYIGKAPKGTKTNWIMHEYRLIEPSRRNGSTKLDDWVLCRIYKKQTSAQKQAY
The note with it: protein: recombinant; tags: GST; chain copies: 2; dsDNA, one strand shown. The method, boiled down:
as §1

A further assay deals with T3, GST-ATAF1 NAC domain (Arabidopsis thaliana, UniProt Q39013 7-158).
T3 sequence: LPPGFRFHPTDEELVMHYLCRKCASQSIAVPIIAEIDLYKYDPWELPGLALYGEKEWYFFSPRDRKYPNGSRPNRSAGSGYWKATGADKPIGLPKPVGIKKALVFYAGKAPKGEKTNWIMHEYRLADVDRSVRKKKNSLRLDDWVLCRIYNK
The note with it: protein: recombinant; tags: GST; chain copies: 2; dsDNA, one strand shown. The method, boiled down: as §1

For assay [1], the target named is T4, GST-ANAC092(1-285) full length (Arabidopsis thaliana, UniProt Q9FKA0 1-285).
T4 sequence: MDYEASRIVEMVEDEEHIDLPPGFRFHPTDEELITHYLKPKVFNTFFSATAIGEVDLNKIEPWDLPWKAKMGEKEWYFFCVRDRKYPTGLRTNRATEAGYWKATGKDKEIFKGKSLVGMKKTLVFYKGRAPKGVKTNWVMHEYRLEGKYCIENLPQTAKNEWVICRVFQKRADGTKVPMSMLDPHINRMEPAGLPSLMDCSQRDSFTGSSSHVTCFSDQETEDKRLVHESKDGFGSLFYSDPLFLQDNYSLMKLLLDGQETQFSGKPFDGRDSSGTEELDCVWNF
The note with it: protein: recombinant; tags: GST; chain copies: 2; dsDNA, one strand shown. The method, boiled down:
as §1

The target of a further assay is T5, GST-NTL8 NAC domain (Arabidopsis thaliana, UniProt Q9XIN7 14-156).
T5 sequence: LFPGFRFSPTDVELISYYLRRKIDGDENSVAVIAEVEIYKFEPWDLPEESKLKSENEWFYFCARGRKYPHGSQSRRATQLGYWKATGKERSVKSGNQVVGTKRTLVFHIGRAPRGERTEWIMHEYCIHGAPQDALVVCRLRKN
To be noted: protein: recombinant; tags: GST; chain copies: 2; dsDNA, one strand shown. In outline: as §1

In the next assay the target is T6, GST-VND3 NAC domain (Arabidopsis thaliana, UniProt Q9FH59 12-162).
T6 sequence: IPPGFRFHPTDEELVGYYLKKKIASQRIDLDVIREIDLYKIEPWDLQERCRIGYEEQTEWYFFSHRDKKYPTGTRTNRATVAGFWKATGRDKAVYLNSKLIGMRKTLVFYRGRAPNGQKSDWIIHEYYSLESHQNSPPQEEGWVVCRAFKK
To be noted: protein: recombinant; tags: GST; chain copies: 2; dsDNA, one strand shown. The method, boiled down: as §1

In the next assay the target is T7, GST-VND7 NAC domain (Arabidopsis thaliana, UniProt Q9C8W9 9-158).
T7 sequence: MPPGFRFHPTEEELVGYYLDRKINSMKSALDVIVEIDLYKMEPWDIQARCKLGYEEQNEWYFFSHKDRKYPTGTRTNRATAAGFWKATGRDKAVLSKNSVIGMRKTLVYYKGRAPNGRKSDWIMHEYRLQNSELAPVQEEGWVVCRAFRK
The note with it: protein: recombinant; tags: GST; chain copies: 2; dsDNA, one strand shown. In outline:
as §1

A further assay addresses GST-WRKY1(266-371) (Arabidopsis thaliana, UniProt Q9SI37 266-371). To be noted: protein: recombinant; tags: GST; dsDNA, one strand shown. In outline: as §1
A further assay concerns the target T8, GST-ANAC092(1-176) (Arabidopsis thaliana, UniProt Q9FKA0 1-176).
T8 sequence: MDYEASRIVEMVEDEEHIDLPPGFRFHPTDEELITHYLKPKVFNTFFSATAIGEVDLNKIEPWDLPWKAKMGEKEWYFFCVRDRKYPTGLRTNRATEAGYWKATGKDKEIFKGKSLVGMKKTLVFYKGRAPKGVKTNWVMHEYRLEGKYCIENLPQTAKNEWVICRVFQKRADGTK
To be noted: protein: recombinant; tags: GST; chain copies: 2; dsDNA, one strand shown. In outline:
as §1

The target of the next assay is GST-NTL6(1-168) (Arabidopsis thaliana, UniProt Q9SCK6 1-168). The note with it: protein: recombinant; tags: GST; chain copies: 2; dsDNA, one strand shown. In outline: as §1
The target in the next assay is T9, GST-NAP(1-166) (Arabidopsis thaliana, UniProt O49255 1-166).
T9 sequence: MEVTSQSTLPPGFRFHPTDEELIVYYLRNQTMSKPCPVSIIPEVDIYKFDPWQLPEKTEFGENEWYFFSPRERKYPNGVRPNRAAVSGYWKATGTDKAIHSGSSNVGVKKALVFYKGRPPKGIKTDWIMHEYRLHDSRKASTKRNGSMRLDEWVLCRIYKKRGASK
To be noted: protein: recombinant; tags: GST; chain copies: 2; dsDNA, one strand shown. In outline:
as §1

Another assay deals with T10, GST-NST2(1-184) (Arabidopsis thaliana, UniProt Q9M274 1-184).
T10 sequence: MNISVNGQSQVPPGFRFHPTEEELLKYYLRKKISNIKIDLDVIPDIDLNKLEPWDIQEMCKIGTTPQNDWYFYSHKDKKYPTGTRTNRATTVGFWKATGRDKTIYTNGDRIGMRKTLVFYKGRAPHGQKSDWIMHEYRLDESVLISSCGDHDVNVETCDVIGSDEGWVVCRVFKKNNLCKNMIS
The note with it: protein: recombinant; tags: GST; chain copies: 2; dsDNA, one strand shown. In outline:
as §1

Chain of GST-NTL6(1-168) (Q9SCK6 1-168): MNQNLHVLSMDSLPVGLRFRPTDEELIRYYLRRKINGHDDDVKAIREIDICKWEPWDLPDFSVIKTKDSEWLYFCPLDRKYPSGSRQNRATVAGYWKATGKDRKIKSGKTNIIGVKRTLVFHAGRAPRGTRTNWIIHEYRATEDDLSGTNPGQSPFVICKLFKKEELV
Chain of GST-WRKY1(266-371) (Q9SI37 266-371): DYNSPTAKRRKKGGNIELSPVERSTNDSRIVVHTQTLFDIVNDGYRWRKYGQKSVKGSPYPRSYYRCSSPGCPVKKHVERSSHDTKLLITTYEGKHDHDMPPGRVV

Turning to TACAGTCA, the binding signal in the assay with GST-ANAC019 NAC domain stood at 0.109 E-score; with GST-ANAC055(1-171), 0.0559 E-score; in the assay with GST-ATAF1 NAC domain it was 0.107 E-score; in assay [1] it was 0.131 E-score; in the assay with GST-NTL8 NAC domain it was 0.0899 E-score; with GST-VND3 NAC domain, 0.167 E-score. For the same sequence, the figures for the binding signal in the assay with GST-VND7 NAC domain and with GST-WRKY1(266-371) were 0.0649 E-score and 0.404 E-score, respectively.

For the sequence AGGAAACT, the binding signal with GST-ANAC092(1-176) turned out to be 0.174 E-score; with GST-NTL6(1-168), 0.227 E-score; with GST-ANAC055(1-171), 0.0635 E-score; in the assay with GST-ATAF1 NAC domain it was 0.0874 E-score; in assay [1], 0.186 E-score; with GST-NAP(1-166) it was 0.0881 E-score. Also, the binding signal turned out to be 0.125 E-score with GST-NST2(1-184), 0.426 E-score with GST-NTL8 NAC domain and 0.131 E-score in the assay with GST-VND7 NAC domain.

Regarding TATGGTCA, the values for the binding signal with GST-ANAC055(1-171), with GST-VND3 NAC domain and in the assay with GST-WRKY1(266-371) were 0.0561 E-score, 0.0521 E-score and 0.428 E-score, respectively.

Turning to AGTCTTTG, the binding signal with GST-ANAC092(1-176) came out at 0.0553 E-score; in the assay with GST-NTL6(1-168) it was 0.0583 E-score; with GST-ANAC019 NAC domain, 0.0679 E-score; with GST-ANAC055(1-171) it was 0.0944 E-score; with GST-VND7 NAC domain, 0.125 E-score; in the assay with GST-WRKY1(266-371) it was 0.424 E-score.

With AAGTTGAC, the binding signal was determined as 0.0649 E-score in the assay with GST-ANAC055(1-171), 0.0834 E-score with GST-ATAF1 NAC domain, 0.0703 E-score with GST-VND7 NAC domain and 0.476 E-score with GST-WRKY1(266-371).

Consider ATTAGTCA, for which the binding signal in the assay with GST-ANAC055(1-171) is 0.0956 E-score; with GST-ATAF1 NAC domain, 0.109 E-score; in the assay with GST-VND3 NAC domain, 0.135 E-score; in the assay with GST-WRKY1(266-371), 0.404 E-score.

Turning to ATTCCCTC, the binding signal was 0.115 E-score with GST-NTL6(1-168), 0.0664 E-score with GST-ANAC019 NAC domain, 0.421 E-score with GST-NTL8 NAC domain and 0.0536 E-score with GST-VND7 NAC domain.

As to GCTTTGAC, the binding signal in the assay with GST-WRKY1(266-371) is 0.466 E-score.

Consider AAGGTCAG, for which the binding signal came out at 0.0646 E-score with GST-ATAF1 NAC domain, 0.0579 E-score with GST-NTL8 NAC domain, 0.0582 E-score with GST-VND3 NAC domain and 0.425 E-score in the assay with GST-WRKY1(266-371).

Take TAGGTCAA: the binding signal was 0.077 E-score with GST-ANAC055(1-171), 0.145 E-score with GST-ATAF1 NAC domain, 0.0723 E-score in the assay with GST-VND3 NAC domain and 0.482 E-score with GST-WRKY1(266-371).

As for ATTTTGAC, the binding signal turned out to be 0.15 E-score in the assay with GST-ATAF1 NAC domain; 0.0617 E-score in [1]; 0.0826 E-score with GST-NST2(1-184); 0.101 E-score with GST-VND3 NAC domain; 0.461 E-score in the assay with GST-WRKY1(266-371).
